A selection: hits, their analogues and other compounds. The true share with any hit is near 9.3%.
VACV Venus inh: inhibitors of vaccinia virus (Venus reporter); Vaccinia virus Venus reporter expression, fluorescence; Potency, µM (series often up to 36.5 µM), hits mostly inhibitors; 0.46% of 330,000 active; AID 720580; calls by dose curve; tested in A549 cells; also: nearly all actives have a fitted effect of over 30% in size
HCMV antiviral: inhibitors of human cytomegalovirus; HFF cells, HCMV-luciferase reporter, 72 h; hits give low values; activity change, negative = inhibition, % at 57.5 µM; 4.5% of 410,000 active; AID 1259415; in the data active = activity change below about -60%; inconclusive = no clear call, values can overlap the other calls; inactive = above about -39%
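Screen run at 2 compound doses on HFFs infected with reporter HCMV, MOI 1 PFU/cell. Luciferase activity from cell lysates at 72 h post infection gave inhibition relative to buffer-only and Salinomycin wells.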
Vaccinia mCherry: vaccinia inhibition (mCherry reporter) | Vaccinia virus mCherry reporter infection, fluorescence | Potency, µM (top dose mostly 36.5 µM), actives largely listed as inhibitors | 0.63% of 310,000 active | AID 720579; calls by dose curve; tested in A549 cells; also: nearly all actives have a fitted effect of over 35% in size
HCV inh: HCV inhibition; Potency, µM (highest dose often 41.8 µM), actives largely listed as inhibitors; 3.4% of 340,000 active; Huh7.5.1 HCVcc-Cre infection, luciferase reporter, 44 h
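Reporter virus HCVcc-Cre (~0.5 moi) infects cells exposed to compound; seeding density 1,000 cells/well with 4 h settling beforehand. Luminescence, 15 sec read, taken 44 h post-infection following a 15 min RT substrate incubation.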
FMDV antiviral: antivirals against foot and mouth disease virus | 1.2% of 410,000 active | FMDV antiviral cell-based qHTS | Potency, µM (series often up to 57.9 µM), usual class: inhibitors; calls by dose curve; tested in HEK293T cells; also: read-out not given here; nearly all actives have a fitted effect of over 45% in size
Sm TGR block: blocks Schistosoma mansoni thioredoxin glutathione reductase | AID 485364 | Q962Y6 | purified TGR, DTNB reduction, TNB absorbance 405 nm | Potency, µM (highest dose often 114 µM), most hits filed as inhibitors | 3% of 360,000 active; also: nearly all actives have a fitted effect of over 60% in size
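First, TGR (20 nM dispensed) and NADPH were mixed with compound. Second, a 15 min room-temperature incubation followed. Third, further NADPH and then DTNB were added to start the reaction. Finally, TNB absorbance was monitored kinetically.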
Of the large screens only hits and unclear results are named; the others gave an inactive call; ! = not confirmed by another sample. Unless noted, calls follow the shape of the dose curve; as a rule, active = well fitted curve in the direction sought with a large enough effect; inconclusive = small, poorly fitted or top-dose-only effect, or another doubt; inactive = no such curve, though single readings can be large; an effect the other way counts as inactive or inconclusive.

Oc1c(C(Nc2cccc(C(F)(F)F)c2)c2ccncc2)ccc2cccnc12 (stereo unspecified)	VACV Venus inh inconclusive, HCMV antiviral -99, Vaccinia mCherry inconclusive, HCV inh 6.3µM, Sm TGR block 35µM
CCOC(=O)CC1(C)NC(C(=O)O)C(C)(C)S1 (stereo unspecified)	FMDV antiviral inconclusive (no result: Sm TGR block)
O=S(=O)(NC1CCN(S(=O)(=O)c2c(F)cccc2F)C1)c1ccc2c(c1)OCCO2 (stereo unspecified)	HCMV antiviral -77.7 (no result: VACV Venus inh, Vaccinia mCherry, HCV inh)
NC1=CC(=O)C(=O)c2ccccc21	VACV Venus inh inconclusive, HCMV antiviral -64, Vaccinia mCherry 14µM, HCV inh inconclusive, FMDV antiviral 40µM (no result: Sm TGR block)
CCc1ccc(C(=O)NNC(=O)c2n[nH]c(=O)c3ccccc23)cc1	none (no result: VACV Venus inh, Vaccinia mCherry)
O=C1CN(C(=O)CSc2nc(-c3ccc(Cl)cc3)cs2)c2ccccc2N1	VACV Venus inh inconclusive, HCMV antiviral inconclusive, Vaccinia mCherry inconclusive, HCV inh 14µM, FMDV antiviral inconclusive
CCCCCCCC(=O)Nc1cc(C(=O)NCCC)ccc1N1CCC2(CC1)CC(c1ccccc1)=NO2	none
CCOc1ccccc1CN1CCNC(=O)C1CC(=O)NC1CCCCCCC1 (stereo unspecified)	HCMV antiviral -62 (no result: Sm TGR block)
COc1ccc(S(=O)(=O)N2C[C@H]3CON(C)[C@H]3C[C@H]2c2ccc(-c3cccc(F)c3)cc2)cc1	none (no result: HCV inh, Sm TGR block)
CN(c1ccccc1)S(=O)(=O)c1cc(C(=O)N2CCN(c3ccccn3)CC2)ccc1Cl	HCV inh inconclusive, FMDV antiviral 12.6µM (no result: Vaccinia mCherry)
O=C(NCCc1ccccc1)NC1CCCCC1	none (no result: VACV Venus inh, Vaccinia mCherry)
O=C(Nc1ccc2[nH]c(=O)[nH]c2c1)c1ccc([N+](=O)[O-])o1	HCV inh 10µM, Sm TGR block 40µM (no result: VACV Venus inh, Vaccinia mCherry)
NC(N)=NN=C1CCC(c2ccccc2)CC1 (stereo unspecified)	FMDV antiviral 7.1µM
CC(=NNC(=S)N1CCN(c2ccccn2)CC1)c1nccs1	VACV Venus inh inconclusive, Vaccinia mCherry 2.8µM, HCV inh 1.3µM (no result: HCMV antiviral, Sm TGR block)
CN1CCC(N(C)S(=O)(=O)c2ccc(C(C)(C)C)cc2)CC1	HCMV antiviral -91, HCV inh inconclusive (no result: VACV Venus inh, Vaccinia mCherry)
O=C(NCCOc1ccccc1)C1Nc2ccc(C(F)(F)F)cc2C2c3ccccc3CC12 (stereo unspecified)	Vaccinia mCherry inconclusive (no result: Sm TGR block)
COc1ccccc1N(CC(=O)Nc1ccccc1C)S(C)(=O)=O	HCMV antiviral -61 (no result: FMDV antiviral)
CCN(CC)C(=O)c1ccc(Oc2ccc([N+](=O)[O-])cc2Cl)cc1	HCV inh inconclusive, FMDV antiviral inconclusive
CN(CC(=O)Nc1cccc(S(=O)(=O)N2CCOCC2)c1)CC(=O)Nc1ccc(Cl)c(C(F)(F)F)c1	VACV Venus inh inconclusive, HCMV antiviral -75, HCV inh inconclusive, FMDV antiviral inconclusive
Cc1ccc2c(c1)c1c(n2C)C(C(N)=O)CCC1 (stereo unspecified)	HCV inh inconclusive (no result: VACV Venus inh, Vaccinia mCherry)
O=C(OCCOc1ccc(F)cc1)c1ccc(S(=O)(=O)N2CCCC2)cc1	none (no result: VACV Venus inh, Vaccinia mCherry)
COc1cccc(C2=NS(=O)(=O)N(C)C(C(=O)Nc3cccc(O)c3)=C2)c1	none (no result: HCV inh)
COc1cccc(CNC(=O)CN2CCCN(Cc3ccccc3)S2(=O)=O)c1	none (no result: HCV inh)
Nc1ccc(C(=O)N/N=C\c2cc(N=Nc3cccc4ccccc34)ccc2O)cc1	HCMV antiviral -102.0, HCV inh 11.2µM (no result: VACV Venus inh, Vaccinia mCherry)
C=CC(=O)Nc1ccc(N(C)c2ccnc(Nc3ccc(N4CCN(C)CC4)cc3)n2)cc1	VACV Venus inh 7.9µM, Vaccinia mCherry 6.3µM, HCV inh inconclusive (no result: Sm TGR block)
O=S(=O)(NCCN1CCCC1)c1ccc(Cl)cc1	none (no result: HCMV antiviral)
COc1ccc(/C=N/c2oc(-c3ccccc3)cc2C#N)cc1OC	HCMV antiviral -103, HCV inh inconclusive, Sm TGR block inconclusive (no result: Vaccinia mCherry)
c1ccc2c(-c3[nH]ncc3CNCCCn3ncc4ccccc43)cccc2c1	HCMV antiviral inconclusive, HCV inh 10µM, FMDV antiviral inconclusive
Cc1ccccc1Nc1nc(NCc2ccco2)c2ccccc2n1	VACV Venus inh inconclusive, HCMV antiviral inconclusive, Vaccinia mCherry inconclusive, HCV inh inconclusive, FMDV antiviral inconclusive
C#CCOCCOCCOCCNc1nc(N2CCN(C(=O)CCCCCCCCCCNC(=O)[C@H](CCCCN)n3cc(C[C@@H](C)CC)nn3)CC2)nc(N2CCN(C(=O)CCCCCCCCCCNC(=O)[C@H](CCCCN)n3cc(C[C@@H](C)CC)nn3)CC2)n1	VACV Venus inh 11µM, Vaccinia mCherry inconclusive, FMDV antiviral 40µM (no result: HCMV antiviral, Sm TGR block)
O=C(Nc1nnc(SCc2ccc(F)cc2)s1)C1Cc2ccccc2CN1C(=O)c1ccco1 (stereo unspecified)	HCV inh inconclusive
O=C(N/N=C/c1ccncc1)c1nc(-c2ccccc2)n2c1CCCCC2	none (no result: VACV Venus inh, Vaccinia mCherry)
CCOc1ccc(Nc2nc(C)c(NC(=O)c3ccc(C)cc3)c(Nc3ccc(OCC)cc3)n2)cc1	VACV Venus inh inconclusive, Vaccinia mCherry inconclusive (no result: HCV inh)
O=C(CNc1cccc(C(F)(F)F)c1)N/N=C/c1cccc(Br)c1	VACV Venus inh inconclusive, HCMV antiviral -73, HCV inh inconclusive
Cc1cc(C)cc(Nc2ccc(C(=O)O)cc2[N+](=O)[O-])c1	none
Cc1cc(N2CCOCC2)nc(-c2ccccc2O)n1	HCV inh inconclusive
CC(C)CC(=O)NC(=S)Nc1ccc(N2CCCC2)c(Cl)c1	HCMV antiviral -62
COc1ccc(CNC(=O)CS(=O)Cc2nc(-c3ccc(C)cc3)oc2C)cc1 (stereo unspecified)	VACV Venus inh inconclusive, Vaccinia mCherry inconclusive, Sm TGR block 50µM
COc1ccc(NC(=O)C(C2CC2)n2c(=O)c(-c3ccccc3)nc3ccccc32)cc1 (stereo unspecified)	Vaccinia mCherry inconclusive (no result: HCV inh, Sm TGR block)
COc1ccc(/C=C/C(=O)C23CC4CC(CC(C4)C2)C3)cc1CN1CCOCC1	HCMV antiviral -82, HCV inh inconclusive, FMDV antiviral inconclusive
O=C(NCc1cccs1)C1CCN(c2ccc(S(=O)(=O)N3CCOCC3)cc2Cl)CC1	HCMV antiviral -86.3
CCN(CC)CCCN1C(=O)C(=O)/C(=C(/O)c2ccc(OC)cc2)C1c1ccco1 (stereo unspecified)	none (no result: Sm TGR block)
CC1CCc2c(sc3ncn(CC(=O)N=Nc4c(O)[nH]c5ccccc45)c(=O)c23)C1 (stereo unspecified)	none (no result: VACV Venus inh, Vaccinia mCherry)
Cc1ccc(F)c(Oc2cc(NN3CCCCC3)c([N+](=O)[O-])cc2[N+](=O)[O-])c1	FMDV antiviral inconclusive
N#CC1=C(c2ccccc2)/C(=C/c2ccccc2)OC1=O	HCMV antiviral -106, HCV inh inconclusive, FMDV antiviral 6.3µM
CCN1C/C(=C/c2ccc(OC)c(O)c2)C(=O)/C(=C/c2ccc(OC)c(O)c2)C1	VACV Venus inh inconclusive, HCMV antiviral -102.9, Vaccinia mCherry inconclusive, HCV inh inconclusive
COc1ccc(S(=O)(=O)Nc2ccc(C)cc2)cc1N(C)S(=O)(=O)c1ccc(Cl)cc1	VACV Venus inh 17.8µM, HCMV antiviral -99.0, Vaccinia mCherry inconclusive, HCV inh 8.91µM (no result: FMDV antiviral)
COc1cc2oc(=O)cc(-c3ccc(-c4ccc(C#N)cc4)cc3)c2c(OC)c1OC	FMDV antiviral inconclusive (no result: Sm TGR block)
BrC(=C\c1ccccc1)/C=N/n1cnnc1	VACV Venus inh inconclusive, HCMV antiviral -99, Vaccinia mCherry inconclusive, HCV inh 10µM, FMDV antiviral inconclusive
Cc1ccc(NC(=O)CC2OC(=O)c3ccccc32)cc1S(=O)(=O)N1CCCCCC1 (stereo unspecified)	HCV inh inconclusive, Sm TGR block 25µM (no result: VACV Venus inh, Vaccinia mCherry)
CCOC(=O)CC1(C)Oc2cc(Cl)ccc2N1S(=O)(=O)c1ccc(C)cc1 (stereo unspecified)	HCMV antiviral -70, Vaccinia mCherry inconclusive (no result: HCV inh, Sm TGR block)
Cc1cc2cc(C)c3nnc(SCC(=O)N4CCN(C(=O)c5ccco5)CC4)n3c2cc1C	HCMV antiviral -73.2 (no result: FMDV antiviral, Sm TGR block)

Compound activity from PubChem.
